Screens deposited in PubChem by National Center for Advancing Translational Sciences (NCATS).
An excerpt weighted towards active compounds, which were near 3.2% of everything screened.
AMA1 RON2 block – qHTS for Inhibitors of AMA1-RON; Towards Development of Antimalarial Drug Lead: Primary Screen | Potency, µM (series often up to 58.2 µM), usual class: inhibitors | AID 720542, 2013 | 0.2% of 360,000 active | AlphaScreen AMA1-biotinylated RON2 peptide binding; also: nearly all actives have a fitted effect of over 45% in size
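AMA1 (3D7) with his tag at 25 nM final met compounds first, then biotinylated RON2 peptide at 25 nM; detection used donor plus acceptor beads, 10 µg/mL apiece, read by AlphaScreen after 30 min at room temperature.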
RE007 growth inh – qHTS Assay for Inhibitors of the HIV-1 protein Vpr. S. pombe RE007 Vpr strain, BacTiter-Glo ATP luminescence, 24 h. Potency, µM (top dose mostly 92.2 µM), hits mostly inhibitors. 0.21% of 360,000 active; active = well fitted falling curve with a large enough effect; inconclusive = small, poorly fitted or top-dose-only effect; inactive = no such curve, though single readings can be large or run the other way; also: nearly all actives have a fitted effect of over 50% in size
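Fission yeast RE007 carrying one integrated HIV-1 vpr copy, seeded at OD 0.01 in PMG+AL medium with 23 nL pinned compound. Grown 24 h at 30 degrees; viability read by BacTiter-Glo luminescence after 5 min.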
AmpC no deterg – qHTS Inhibitors of AmpC Beta-Lactamase (assay without detergent). Potency, µM (doses to about 57.1 µM), usual class: inhibitors. 0.52% of 330,000 active. AID 485341, 2010. AmpC nitrocefin hydrolysis, absorbance 480 nm, 0.0001% Triton; also: nearly all actives have a fitted effect of over 20% in size
Target sequence (P00811 whole entry, looked up): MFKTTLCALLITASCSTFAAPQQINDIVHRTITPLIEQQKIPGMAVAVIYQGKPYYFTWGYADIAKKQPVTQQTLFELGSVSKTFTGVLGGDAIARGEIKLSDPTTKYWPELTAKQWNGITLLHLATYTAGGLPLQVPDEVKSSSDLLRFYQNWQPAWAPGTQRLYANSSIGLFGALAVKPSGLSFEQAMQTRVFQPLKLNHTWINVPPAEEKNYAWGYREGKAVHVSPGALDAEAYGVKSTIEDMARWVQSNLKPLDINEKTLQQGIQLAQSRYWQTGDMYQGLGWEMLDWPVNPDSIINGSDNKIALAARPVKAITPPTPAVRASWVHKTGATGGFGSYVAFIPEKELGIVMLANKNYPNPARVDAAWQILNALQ
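AmpC (5.3 nM in the dispensed reagent) in 20 mM phosphate pH 7.0 with 0.01% (detergent screen) or 0.0001% Triton X-100 was preincubated with compounds for 15 min at room temperature. Nitrocefin was then added from an 800 uM solution, and hydrolysis was followed at 480 nm.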
AmpC inh detg – qHTS Inhibitors of AmpC Beta-Lactamase (assay with detergent) | AID 485294, 2010 | Potency, µM (titrated, usually from 114 µM), actives largely listed as inhibitors | 0.041% of 370,000 active | AmpC hydrolysis of nitrocefin, absorbance 480 nm, 0.01% Triton; also: nearly all actives have a fitted effect of over 25% in size
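AmpC (5.3 nM in the dispensed reagent) in 20 mM phosphate pH 7.0 with 0.01% (detergent screen) or 0.0001% Triton X-100 was preincubated with compounds for 15 min at room temperature. Nitrocefin was then added from an 800 uM solution, and hydrolysis was followed at 480 nm.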
Sm TGR inh – qHTS Assay for the Inhibitors of Schistosoma Mansoni Peroxiredoxins; Schistosoma mansoni thioredoxin glutathione reductase (TGR), Q962Y6; purified TGR, DTNB reduction, TNB absorbance 405 nm; Potency, µM (top dose mostly 114 µM), actives largely listed as inhibitors; 3% of 360,000 active; AID 485364, 2010; also: nearly all actives have a fitted effect of over 60% in size
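Kinetic colorimetric format: TGR-catalysed, NADPH-driven DTNB reduction monitored via TNB absorbance. Enzyme dispensed at 20 nM; compound exposure 15 min at room temperature before reaction start.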
Numbers stand for hits; - = inactive; ? = inconclusive; . = no result shown; [ ] = another dose, or the depositor's remark. Unless noted, calls follow the shape of the dose curve; as a rule, active = well fitted curve in the direction sought with a large enough effect; inconclusive = small, poorly fitted or top-dose-only effect, or another doubt; inactive = no such curve, though single readings can be large; an effect the other way counts as inactive or inconclusive.

SMILES | AMA1 RON2 block | RE007 growth inh | AmpC no deterg | AmpC inh detg | Sm TGR inh
Cc1ccc2ccc3cc(C(=O)Nc4ccc(C)c(F)c4)nc3c2[nH]1 | . | . | . | - | -
O=C(/C=C/c1ccco1)Nc1ccc(Cl)c(S(=O)(=O)N2CCOCC2)c1 | - | - | - | - | 8.9µM
COc1ccc(C2=CC(=O)C=CC2=O)cc1 | . | . | 32µM | ? | 0.89µM
Cc1ccc(NC(=O)C(C)Sc2nc3c(c(=O)[nH]2)CCCC3)cc1Cl (stereo unspecified) | . | . | . | - | -
Cc1cccc(C(=O)Nc2cccc(OCc3cc(=O)n4ccccc4n3)c2)c1 | . | . | . | - | -
CCOC(=O)c1c(NC(=O)CCCOc2ccc(C)cc2)sc2c1CCC(C)C2 (stereo unspecified) | . | . | . | - | -
Cc1nc2ccn(Cc3ccccc3)c(=O)c2cc1C(=O)Nc1ccc(F)cc1Cl | . | . | . | - | -
O=C(NCCc1ccccn1)c1cccc(S(=O)(=O)N2CCc3ccccc32)c1 | - | - | - | - | 39.8µM
Cc1cnnn1-c1ccc(C(=O)CCl)cc1 | - | - | - | - | 5.6µM
CCS(=O)(=O)N1CC(=O)N(c2ccc(Cl)cc2C)C(C)(C(=O)NC2CCCCC2)C1 (stereo unspecified) | . | . | . | - | -
Oc1cccc(N2Cc3ccccc3C2)c1 | - | - | - | - | 10µM
CN(Cc1ccco1)C(=O)c1ccc(OC2CCN(Cc3ccccn3)CC2)cc1 | - | - | - | - | ?
CCOC(=O)C1CCCN(S(=O)(=O)c2ccc(N3CCCCS3(=O)=O)cc2)C1 (stereo unspecified) | . | . | . | - | -
Cc1ccc2sc(N(Cc3cccnc3)C(=O)CCS(=O)(=O)c3ccccc3)nc2c1C | . | . | . | - | 35µM
CNC(=O)/C(=C\c1cccc(Oc2ccccc2)c1)NC(=O)c1ccccc1 | - | - | - | - | -
COC(=O)c1cc(NC(=O)C2COc3ccccc3O2)cc(C(=O)OC)c1 (stereo unspecified) | - | - | 0.22µM | - | -
O=C1CCN(c2ccc([N+](=O)[O-])cc2F)CC1 | - | - | - | ? | 40µM
Cc1ccc(-n2ncc3c(N4CCN(CCO)CC4)ncnc32)cc1Cl | . | . | . | - | 7.9µM
Cc1cc(Cl)ccc1OCC(=O)Nc1c(C(=O)c2ccccc2)oc2ccccc12 | . | . | . | - | -
COc1ccccc1NC(=O)/C(C#N)=C/c1cccnc1 | - | - | - | ? | -
COc1ccc(NC(=O)CSc2nc(-c3cccs3)cc(C(F)(F)F)n2)c(OC)c1 | . | . | . | - | -
Cc1cccn2c(=O)c(C(=O)NCCc3ccccc3)c(O)nc12 | . | . | . | - | -
Cc1ccc(CN(C)C(=O)CCc2c[nH]c3ccccc23)o1 | - | - | - | - | -
CCc1cc(=O)oc2cc(C)c(CN3CCCC3)c(O)c12 | 12µM | - | 11µM | ? | ?
CC(C)CCSc1cc(NCCO)c([N+](=O)[O-])c2nonc12 | - | - | - | ? | 2.51µM
SMILES | AMA1 RON2 block | RE007 growth inh | AmpC no deterg | AmpC inh detg | Sm TGR inh
Brc1ccc(OCCN2CCOCC2)cc1 | - | - | - | - | -
O=c1[nH]c2c(s1)C(c1ccc(O)cc1)C1C3CCC(C3)C1S2 (stereo unspecified) | - | - | 45µM | - | -
Cn1c(N)c(C(=O)COC(=O)c2cc(-c3ccco3)nc3ccccc23)c(=O)n(Cc2ccccc2)c1=O | . | . | ? | - | 8.9µM
C/C(=N/Nc1ccccc1[N+](=O)[O-])c1ccc([N+](=O)[O-])cc1 | - | - | - | - | -
CSc1nc(-c2ccccc2)c(C#N)c(=O)[nH]1 | - | - | - | - | -
CCOC(=O)CNC(c1ccccc1)c1cc(Br)ccc1NC(=O)OCC (stereo unspecified) | - | - | - | - | -
CCC(COC)Oc1cc(NCc2ccccc2)c2ncn(C(C)C)c2c1 (stereo unspecified) | - | - | - | - | 28.2µM
CCN(c1cc(C)cc(C)c1)S(=O)(=O)c1nnc(NC(=O)c2ccco2)s1 | - | - | - | - | ?
O=C1NC(=O)C(=C/C=C/c2coc3ccc(Br)cc3c2=O)C(=O)N1 | . | . | - | - | 0.79µM
CCOc1ccc(S(=O)(=O)Nc2cc(SCC(=O)O)c(O)c3ccccc23)cc1 | ? | - | - | ? | 7.08µM
CSc1ccc(CNC(=O)CCc2c(C)nn(-c3ccc(N4CCCC4)nn3)c2C)cc1 | . | . | . | - | -
CCOCCc1nn2c(=O)cc(COC(=O)c3ccc(NC(=O)c4cccs4)cc3)nc2s1 | . | . | . | - | -
O=Cc1cccc(OC(=O)/C=C/c2ccco2)c1 | - | ? | - | ? | 28.2µM
COc1cc(NCCCC(C)N)c2ncccc2c1 (stereo unspecified) | - | - | - | - | 35µM
CC(C)Nc1nc2c(S(=O)(=O)c3cccc(Cl)c3)nnn2c2ccsc12 | . | . | . | - | -
CC(C)c1nn2c(=O)cc(COC(=O)CNC(=O)c3ccccc3Cl)nc2s1 | . | . | . | ? | -
COC/C=C/C1=CC2=CC(=O)C(C)(OC(=O)c3cnc4ccccc4n3)C(=O)C2=CN1C1CC1 (stereo unspecified) | - | - | . | . | .
CCOC(=O)c1cccc(NS(=O)(=O)c2cc3c(cc2C)NC(=O)CO3)c1 | . | . | . | - | -
O=C(/C=C/c1ccco1)Nc1ccccc1N1CCCC1 | - | - | - | - | 40µM
COc1ccc([C@]23Cc4cc(OC)c(OC)cc4C(O2)c2c(cc(C)oc2=O)O3)cc1 | . | . | -[11.4 µM] | ? | 7.1µM
CNC(=S)N/N=C/c1ccc(-c2ccc(C(=O)O)cc2)o1 | - | ? | - | - | ?
Clc1ccc(-c2nc3ccncc3[nH]2)cc1 | - | 40µM | - | ? | -
COc1cc(OC)c(NC(=O)CCCn2nc(C)c3sc4ccccc4c3c2=O)cc1Cl | . | . | . | - | -
CN(CCC1CCCCO1)C(=O)CCc1nnc(Cc2c[nH]c3ccccc23)o1 (stereo unspecified) | - | - | - | - | 89.1µM
O=C(OC(C(=O)NCc1cccs1)c1ccccc1Cl)c1ccco1 (stereo unspecified) | - | - | - | ? | 44.7µM
COc1ccc(N2C(=O)[C@@H]3C(c4cccnc4)=NO[C@@H]3C2=O)cc1 | - | - | - | - | 7.1µM
COc1cc(C2OCC3C(c4ccc(OC5OC(CO)C(O)C(O)C5O)c(OC)c4)OCC23)ccc1O (stereo unspecified) | - | - | - | - | 35µM
